# Laboratory results: paper PMC7862700, “An all-to-all approach to the identification of sequence-specific readers for epigenetic DNA modifications on cytosine”
# What was measured:
# Test in all cases: DAPPL (digital affinity profiling via proximity ligation, sequencing); 10 mM Tris-HCl pH 7.5, 50 mM NaCl, 1 mM DTT, 4% glycerol, room temperature, 30 min; GST-TFs on glutathione beads, 16-mer random dsDNA library, 0.1% formaldehyde crosslink after washing; high values mean tight binding
# FLI1 = target: T1, FLI1 (Homo sapiens, UniProt Q01543 1-452); conditions: protein: recombinant; tags: N-terminal GST; dsDNA, one strand shown
# T1 sequence: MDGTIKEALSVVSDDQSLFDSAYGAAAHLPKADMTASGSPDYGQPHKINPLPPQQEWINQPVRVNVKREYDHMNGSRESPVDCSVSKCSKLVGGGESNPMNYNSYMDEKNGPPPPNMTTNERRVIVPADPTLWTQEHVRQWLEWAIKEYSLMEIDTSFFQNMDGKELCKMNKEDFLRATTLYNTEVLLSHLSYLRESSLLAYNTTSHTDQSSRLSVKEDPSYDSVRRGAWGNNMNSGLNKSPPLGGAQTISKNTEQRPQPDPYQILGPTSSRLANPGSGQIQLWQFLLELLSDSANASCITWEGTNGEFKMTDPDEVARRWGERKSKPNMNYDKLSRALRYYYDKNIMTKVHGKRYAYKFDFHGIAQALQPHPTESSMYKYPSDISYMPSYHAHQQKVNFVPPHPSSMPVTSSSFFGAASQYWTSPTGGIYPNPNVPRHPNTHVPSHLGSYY
# Outline: (§1)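 Binding signal is defined as a hexamer's read frequency for one factor over its frequency for the tag-only sample. To obtain reads, GST-fused human transcription factors were expressed in yeast, captured on glutathione beads, barcoded with DNA and pooled with that sample. Pools met 200 nmole of a 16-mer random double-stranded DNA library in Tris/NaCl/DTT/glycerol buffer for 30 min at room temperature before washing, 0.1% formaldehyde crosslinking, proximity ligation (BsaI/T4 ligase, 1 h, 37 °C), PCR and Illumina NextSeq500 sequencing.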
# ELK1 = target: T2, ELK1 (Homo sapiens, UniProt P19419 1-428); conditions: protein: recombinant; tags: N-terminal GST; dsDNA, one strand shown
# T2 sequence: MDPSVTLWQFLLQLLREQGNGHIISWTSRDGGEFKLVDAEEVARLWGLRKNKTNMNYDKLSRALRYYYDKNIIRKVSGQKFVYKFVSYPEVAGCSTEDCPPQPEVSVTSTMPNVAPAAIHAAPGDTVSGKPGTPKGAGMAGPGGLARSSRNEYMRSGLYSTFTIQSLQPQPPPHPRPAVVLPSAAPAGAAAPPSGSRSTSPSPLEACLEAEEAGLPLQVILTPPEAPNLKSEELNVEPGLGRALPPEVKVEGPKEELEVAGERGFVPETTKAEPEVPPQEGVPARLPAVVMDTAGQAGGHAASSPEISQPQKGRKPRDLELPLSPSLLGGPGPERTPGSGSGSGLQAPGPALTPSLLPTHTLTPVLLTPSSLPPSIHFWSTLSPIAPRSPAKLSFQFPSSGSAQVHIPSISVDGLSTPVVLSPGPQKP
# Outline: as §1
# GABPA = target: T3, GABPA (Homo sapiens, UniProt Q06546 1-454); conditions: protein: recombinant; tags: N-terminal GST; dsDNA, one strand shown
# T3 sequence: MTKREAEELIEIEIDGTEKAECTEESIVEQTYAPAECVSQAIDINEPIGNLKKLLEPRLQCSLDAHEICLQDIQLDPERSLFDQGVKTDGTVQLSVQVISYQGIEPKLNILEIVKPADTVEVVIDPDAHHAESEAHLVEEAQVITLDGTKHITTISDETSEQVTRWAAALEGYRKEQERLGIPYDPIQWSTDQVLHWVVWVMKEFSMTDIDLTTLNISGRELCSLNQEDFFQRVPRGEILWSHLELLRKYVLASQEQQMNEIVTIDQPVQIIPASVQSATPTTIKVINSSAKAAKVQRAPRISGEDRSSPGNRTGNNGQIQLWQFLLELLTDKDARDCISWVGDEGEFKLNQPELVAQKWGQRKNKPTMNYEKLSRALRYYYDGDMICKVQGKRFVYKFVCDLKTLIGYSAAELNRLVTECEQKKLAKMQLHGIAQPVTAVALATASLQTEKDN
# Outline: as §1
# ERG = target: T4, ERG (Homo sapiens, UniProt P11308 1-479); conditions: protein: recombinant; tags: N-terminal GST; dsDNA, one strand shown
# T4 sequence: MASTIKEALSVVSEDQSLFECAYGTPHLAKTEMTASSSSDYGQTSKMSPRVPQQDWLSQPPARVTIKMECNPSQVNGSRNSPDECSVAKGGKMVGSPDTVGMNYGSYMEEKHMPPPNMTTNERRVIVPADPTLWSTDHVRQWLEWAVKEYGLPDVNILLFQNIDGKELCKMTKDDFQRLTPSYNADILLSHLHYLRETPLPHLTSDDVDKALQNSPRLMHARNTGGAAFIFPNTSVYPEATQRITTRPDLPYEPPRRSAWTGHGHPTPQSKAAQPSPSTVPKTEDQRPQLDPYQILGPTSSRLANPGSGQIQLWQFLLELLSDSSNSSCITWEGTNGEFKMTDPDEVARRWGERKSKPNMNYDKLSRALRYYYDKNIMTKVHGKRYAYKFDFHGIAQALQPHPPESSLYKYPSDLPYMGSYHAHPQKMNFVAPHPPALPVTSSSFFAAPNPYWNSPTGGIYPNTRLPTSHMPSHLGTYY
# Outline: as §1
# ELF1 = ELF1 (Homo sapiens, UniProt P32519 1-619); conditions: protein: recombinant; tags: N-terminal GST; dsDNA, one strand shown
# Outline: as §1
# EHF = target: T5, EHF (Homo sapiens, UniProt Q9NZC4 1-300); conditions: protein: recombinant; tags: N-terminal GST; dsDNA, one strand shown
# T5 sequence: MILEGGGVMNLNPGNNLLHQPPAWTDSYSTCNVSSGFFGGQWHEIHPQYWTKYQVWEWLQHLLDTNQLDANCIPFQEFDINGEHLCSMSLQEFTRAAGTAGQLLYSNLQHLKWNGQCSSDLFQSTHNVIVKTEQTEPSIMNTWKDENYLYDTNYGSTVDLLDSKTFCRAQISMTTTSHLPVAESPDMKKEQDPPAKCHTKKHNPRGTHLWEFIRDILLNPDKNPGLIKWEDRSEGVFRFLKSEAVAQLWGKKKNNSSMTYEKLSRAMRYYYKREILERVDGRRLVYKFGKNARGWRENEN
# Outline: as §1
# SPI1 = SPI1 (Homo sapiens, UniProt P17947 1-270); conditions: protein: recombinant; tags: N-terminal GST; dsDNA, one strand shown
# Outline: as §1
# SPIB = SPIB (Homo sapiens, UniProt Q01892 1-262); conditions: protein: recombinant; tags: N-terminal GST; dsDNA, one strand shown
# Outline: as §1
# ELK3 = target: T6, ELK3 (Homo sapiens, UniProt P41970 1-407); conditions: protein: recombinant; tags: N-terminal GST; dsDNA, one strand shown
# T6 sequence: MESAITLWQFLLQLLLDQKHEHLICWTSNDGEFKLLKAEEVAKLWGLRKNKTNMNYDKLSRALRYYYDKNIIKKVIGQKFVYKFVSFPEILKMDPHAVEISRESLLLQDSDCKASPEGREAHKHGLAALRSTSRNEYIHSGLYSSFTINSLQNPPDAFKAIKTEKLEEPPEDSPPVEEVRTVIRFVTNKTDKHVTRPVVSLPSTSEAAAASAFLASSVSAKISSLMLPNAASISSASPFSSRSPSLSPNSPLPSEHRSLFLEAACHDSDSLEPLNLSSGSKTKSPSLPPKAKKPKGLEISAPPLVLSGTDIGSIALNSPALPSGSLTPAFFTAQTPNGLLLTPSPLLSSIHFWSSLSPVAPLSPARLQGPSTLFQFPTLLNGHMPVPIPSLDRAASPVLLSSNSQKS
# Outline: as §1
# FEV = target: T7, FEV (Homo sapiens, UniProt Q99581 1-238); conditions: protein: recombinant; tags: N-terminal GST; dsDNA, one strand shown
# T7 sequence: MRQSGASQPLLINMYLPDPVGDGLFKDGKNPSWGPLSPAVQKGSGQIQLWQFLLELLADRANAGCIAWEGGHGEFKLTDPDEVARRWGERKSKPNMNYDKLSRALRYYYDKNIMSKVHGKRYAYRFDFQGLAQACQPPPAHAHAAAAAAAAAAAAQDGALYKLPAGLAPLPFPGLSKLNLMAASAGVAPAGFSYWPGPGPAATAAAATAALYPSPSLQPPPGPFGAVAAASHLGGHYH
# Outline: as §1
# ETV5 = ETV5 (Homo sapiens, UniProt P41161 1-510); conditions: protein: recombinant; tags: N-terminal GST; dsDNA, one strand shown
# Outline: as §1
# HSF1 = HSF1 (Homo sapiens, UniProt Q00613 1-529); conditions: protein: recombinant; tags: N-terminal GST; chain copies: 3; dsDNA, one strand shown
# Outline: as §1
# SPIC = target: T8, SPIC (Homo sapiens, UniProt Q8N5J4 1-248); conditions: protein: recombinant; tags: N-terminal GST; dsDNA, one strand shown
# T8 sequence: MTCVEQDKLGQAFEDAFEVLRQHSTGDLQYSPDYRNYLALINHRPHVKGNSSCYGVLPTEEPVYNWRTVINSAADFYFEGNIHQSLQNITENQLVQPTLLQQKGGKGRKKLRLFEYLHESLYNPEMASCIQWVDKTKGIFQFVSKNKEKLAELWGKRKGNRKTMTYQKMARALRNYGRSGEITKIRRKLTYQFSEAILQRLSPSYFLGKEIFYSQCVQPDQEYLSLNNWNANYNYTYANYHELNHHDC
# Outline: as §1
# ELF4 = ELF4 (Homo sapiens, UniProt Q99607 1-663); conditions: protein: recombinant; tags: N-terminal GST; dsDNA, one strand shown
# Outline: as §1
# ELK4 = target: T9, ELK4 (Homo sapiens, UniProt P28324-2 1-405); conditions: protein: recombinant; tags: N-terminal GST; dsDNA, one strand shown
# T9 sequence: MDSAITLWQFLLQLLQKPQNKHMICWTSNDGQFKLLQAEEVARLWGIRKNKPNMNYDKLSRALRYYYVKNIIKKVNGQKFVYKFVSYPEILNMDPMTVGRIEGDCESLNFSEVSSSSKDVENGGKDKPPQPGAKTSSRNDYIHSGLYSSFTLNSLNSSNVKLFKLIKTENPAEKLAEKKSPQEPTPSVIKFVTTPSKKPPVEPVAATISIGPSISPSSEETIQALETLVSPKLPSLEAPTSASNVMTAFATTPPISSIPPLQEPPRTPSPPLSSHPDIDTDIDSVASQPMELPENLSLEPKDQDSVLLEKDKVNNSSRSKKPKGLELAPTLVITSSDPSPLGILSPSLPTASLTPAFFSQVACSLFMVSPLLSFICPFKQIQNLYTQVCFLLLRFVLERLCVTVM
# Outline: as §1
# ELF3 = target: T10, ELF3 (Homo sapiens, UniProt P78545 1-371); conditions: protein: recombinant; tags: N-terminal GST; dsDNA, one strand shown
# T10 sequence: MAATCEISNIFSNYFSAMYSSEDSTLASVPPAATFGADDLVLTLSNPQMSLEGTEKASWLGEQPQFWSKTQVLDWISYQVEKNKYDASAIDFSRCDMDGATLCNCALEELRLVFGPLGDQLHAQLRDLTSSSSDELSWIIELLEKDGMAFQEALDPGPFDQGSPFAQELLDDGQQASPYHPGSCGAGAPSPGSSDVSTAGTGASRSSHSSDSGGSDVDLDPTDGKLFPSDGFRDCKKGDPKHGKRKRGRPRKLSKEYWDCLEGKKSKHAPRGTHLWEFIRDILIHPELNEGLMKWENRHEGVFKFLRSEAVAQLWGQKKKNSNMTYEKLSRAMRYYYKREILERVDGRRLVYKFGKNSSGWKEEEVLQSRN
# Outline: as §1
# CRX = CRX (Homo sapiens, UniProt O43186 1-299); conditions: protein: recombinant; tags: N-terminal GST; dsDNA, one strand shown
# Outline: as §1
# ETV1 = ETV1 (Homo sapiens, UniProt P50549 1-477); conditions: protein: recombinant; tags: N-terminal GST; dsDNA, one strand shown
# Outline: as §1
# CRX, sequence (O43186 whole entry): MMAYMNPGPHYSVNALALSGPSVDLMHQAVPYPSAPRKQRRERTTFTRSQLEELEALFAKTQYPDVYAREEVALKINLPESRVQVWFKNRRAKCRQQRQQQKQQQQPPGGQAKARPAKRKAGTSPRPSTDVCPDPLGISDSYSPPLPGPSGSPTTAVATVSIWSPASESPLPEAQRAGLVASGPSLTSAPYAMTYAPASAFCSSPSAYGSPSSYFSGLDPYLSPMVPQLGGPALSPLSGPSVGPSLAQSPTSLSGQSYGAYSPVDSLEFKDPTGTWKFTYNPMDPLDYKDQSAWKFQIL
# ETV1, sequence (P50549 whole entry): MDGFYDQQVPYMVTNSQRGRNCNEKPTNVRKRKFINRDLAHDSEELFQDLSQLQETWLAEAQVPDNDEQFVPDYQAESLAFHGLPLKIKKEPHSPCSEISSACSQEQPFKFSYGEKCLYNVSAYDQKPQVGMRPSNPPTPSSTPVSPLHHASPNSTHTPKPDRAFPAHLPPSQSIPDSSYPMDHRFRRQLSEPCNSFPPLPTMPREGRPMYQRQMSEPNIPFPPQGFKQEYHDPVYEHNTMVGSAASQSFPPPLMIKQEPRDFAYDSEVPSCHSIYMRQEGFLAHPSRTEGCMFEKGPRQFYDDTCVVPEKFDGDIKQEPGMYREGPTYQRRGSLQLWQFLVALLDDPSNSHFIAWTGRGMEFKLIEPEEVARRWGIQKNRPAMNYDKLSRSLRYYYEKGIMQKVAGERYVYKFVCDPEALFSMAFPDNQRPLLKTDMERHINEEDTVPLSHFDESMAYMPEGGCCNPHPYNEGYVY
# ELF4, sequence (Q99607 whole entry): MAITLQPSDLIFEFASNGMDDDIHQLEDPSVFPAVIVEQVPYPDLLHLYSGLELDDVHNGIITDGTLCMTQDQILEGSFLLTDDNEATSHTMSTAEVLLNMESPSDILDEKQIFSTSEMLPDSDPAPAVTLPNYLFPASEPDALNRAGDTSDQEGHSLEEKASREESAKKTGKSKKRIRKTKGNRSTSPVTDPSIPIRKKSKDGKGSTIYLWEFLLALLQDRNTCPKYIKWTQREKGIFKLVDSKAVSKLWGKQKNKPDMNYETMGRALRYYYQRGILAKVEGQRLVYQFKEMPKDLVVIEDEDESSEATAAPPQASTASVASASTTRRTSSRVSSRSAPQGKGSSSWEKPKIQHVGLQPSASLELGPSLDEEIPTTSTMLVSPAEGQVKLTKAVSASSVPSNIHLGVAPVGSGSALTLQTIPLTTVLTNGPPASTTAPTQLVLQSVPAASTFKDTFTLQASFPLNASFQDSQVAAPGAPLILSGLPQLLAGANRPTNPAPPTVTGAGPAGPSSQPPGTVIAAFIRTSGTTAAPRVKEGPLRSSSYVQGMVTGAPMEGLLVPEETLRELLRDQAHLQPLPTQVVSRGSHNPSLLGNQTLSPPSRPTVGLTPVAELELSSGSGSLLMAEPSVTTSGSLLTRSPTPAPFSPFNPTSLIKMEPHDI
# HSF1, sequence (Q00613 whole entry): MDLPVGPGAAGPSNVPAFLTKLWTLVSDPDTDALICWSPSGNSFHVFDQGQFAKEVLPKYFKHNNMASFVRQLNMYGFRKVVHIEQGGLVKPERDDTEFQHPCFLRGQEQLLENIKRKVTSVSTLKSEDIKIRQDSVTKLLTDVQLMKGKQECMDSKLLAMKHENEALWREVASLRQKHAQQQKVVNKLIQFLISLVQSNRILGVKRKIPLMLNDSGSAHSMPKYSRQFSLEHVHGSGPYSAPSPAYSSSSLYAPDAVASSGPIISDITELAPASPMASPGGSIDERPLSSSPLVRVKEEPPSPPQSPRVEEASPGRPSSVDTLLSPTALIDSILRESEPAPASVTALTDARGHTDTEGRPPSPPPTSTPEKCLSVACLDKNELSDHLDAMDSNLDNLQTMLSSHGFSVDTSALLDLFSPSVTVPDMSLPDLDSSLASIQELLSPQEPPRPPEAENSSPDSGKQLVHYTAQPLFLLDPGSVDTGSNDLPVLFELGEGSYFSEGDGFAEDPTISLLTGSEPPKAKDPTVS
# SPIB, sequence (Q01892 whole entry): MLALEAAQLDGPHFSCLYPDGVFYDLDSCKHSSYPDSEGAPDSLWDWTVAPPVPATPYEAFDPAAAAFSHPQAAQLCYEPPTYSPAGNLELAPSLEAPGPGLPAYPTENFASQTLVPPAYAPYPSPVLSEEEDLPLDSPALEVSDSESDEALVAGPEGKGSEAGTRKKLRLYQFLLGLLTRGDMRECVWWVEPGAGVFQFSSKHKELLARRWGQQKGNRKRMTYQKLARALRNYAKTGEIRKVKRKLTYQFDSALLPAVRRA
# ETV5, sequence (P41161 whole entry): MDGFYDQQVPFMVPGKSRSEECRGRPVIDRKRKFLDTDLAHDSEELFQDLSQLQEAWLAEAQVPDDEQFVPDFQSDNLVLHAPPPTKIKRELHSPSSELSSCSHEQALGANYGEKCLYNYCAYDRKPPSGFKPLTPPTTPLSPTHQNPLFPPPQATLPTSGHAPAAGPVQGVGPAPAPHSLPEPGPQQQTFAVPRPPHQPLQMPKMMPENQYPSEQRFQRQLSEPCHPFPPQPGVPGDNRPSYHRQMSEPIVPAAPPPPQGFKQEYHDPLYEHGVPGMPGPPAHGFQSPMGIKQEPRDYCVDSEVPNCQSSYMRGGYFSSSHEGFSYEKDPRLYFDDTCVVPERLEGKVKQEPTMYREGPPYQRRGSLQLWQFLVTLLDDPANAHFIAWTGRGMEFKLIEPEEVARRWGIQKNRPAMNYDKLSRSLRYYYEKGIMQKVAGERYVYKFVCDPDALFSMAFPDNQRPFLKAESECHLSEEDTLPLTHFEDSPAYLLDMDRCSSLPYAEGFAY
# ELF1, sequence (P32519 whole entry): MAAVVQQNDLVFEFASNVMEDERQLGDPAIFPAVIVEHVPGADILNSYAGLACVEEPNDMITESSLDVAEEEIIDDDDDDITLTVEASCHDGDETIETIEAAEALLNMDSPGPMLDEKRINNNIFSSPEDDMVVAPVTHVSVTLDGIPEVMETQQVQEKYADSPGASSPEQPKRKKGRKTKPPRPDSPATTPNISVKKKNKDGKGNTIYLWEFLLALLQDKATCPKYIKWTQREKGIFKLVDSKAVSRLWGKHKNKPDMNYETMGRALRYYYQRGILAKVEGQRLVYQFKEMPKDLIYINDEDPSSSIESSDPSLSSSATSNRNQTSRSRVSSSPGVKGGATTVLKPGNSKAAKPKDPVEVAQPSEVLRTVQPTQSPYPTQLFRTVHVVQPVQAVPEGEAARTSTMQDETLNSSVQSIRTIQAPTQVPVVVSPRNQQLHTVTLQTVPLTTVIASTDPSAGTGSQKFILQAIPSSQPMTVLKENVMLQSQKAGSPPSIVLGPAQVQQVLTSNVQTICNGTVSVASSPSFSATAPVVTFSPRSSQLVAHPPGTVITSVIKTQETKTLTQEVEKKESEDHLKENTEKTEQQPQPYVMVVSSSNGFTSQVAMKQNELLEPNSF
sequence,measurement,setting,value
AGCCTC,binding signal,FLI1,"1.39 fold enrichment (6-mer frequency, TF over GST control)"
same,binding signal,ELK1,"1.3 fold enrichment (6-mer frequency, TF over GST control)"
same,binding signal,GABPA,"1.31 fold enrichment (6-mer frequency, TF over GST control)"
same,binding signal,ERG,"1.21 fold enrichment (6-mer frequency, TF over GST control)"
same,binding signal,ELF1,"1.25 fold enrichment (6-mer frequency, TF over GST control)"
same,binding signal,EHF,"1.13 fold enrichment (6-mer frequency, TF over GST control)"
same,binding signal,SPI1,"1.26 fold enrichment (6-mer frequency, TF over GST control)"
same,binding signal,SPIB,"1.07 fold enrichment (6-mer frequency, TF over GST control)"
same,binding signal,ELK3,"1.21 fold enrichment (6-mer frequency, TF over GST control)"
same,binding signal,FEV,"1.27 fold enrichment (6-mer frequency, TF over GST control)"
same,binding signal,ETV5,"1.27 fold enrichment (6-mer frequency, TF over GST control)"
same,binding signal,HSF1,"1.3 fold enrichment (6-mer frequency, TF over GST control)"
same,binding signal,SPIC,"1.25 fold enrichment (6-mer frequency, TF over GST control)"
same,binding signal,ELF4,"1.36 fold enrichment (6-mer frequency, TF over GST control)"
same,binding signal,ELK4,"1.13 fold enrichment (6-mer frequency, TF over GST control)"
same,binding signal,ELF3,"1.22 fold enrichment (6-mer frequency, TF over GST control)"
same,binding signal,CRX,"1.33 fold enrichment (6-mer frequency, TF over GST control)"
same,binding signal,ETV1,"1.13 fold enrichment (6-mer frequency, TF over GST control)"
